Assay results published in the supplement of paper PMC11732987, “Enantioselective OTUD7B fragment discovery through chemoproteomics screening and high-throughput optimisation” (Communications Chemistry, 2025).

Columns and labels:
Test in all cases: log2 ratio of Biotin-Ahx-Ub-VS probe labelling (fragment/DMSO); higher = less target engagement (more negative = stronger competition), active = hit call of the paper (q ≤ 0.05, log2 ratio ≤ -1)
Conditions in all cases: compound concentration: 200 uM; treatment time: 3 h
[1] = molecular target: USP9X (UniProt Q93008)
In short: (§1)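 HEK293T lysate in Tris/CHAPS/IGEPAL buffer with protease inhibitors (495 µg per sample) was given fragment at 200 µM or vehicle for 3 h, in triplicate. It then received Biotin-Ahx-Ub-VS at 0.5 µM final for 1 h. Labelled DUBs were NeutrAvidin-enriched, digested with LysC and trypsin, and run by diaPASEF LC-MS/MS. Values are average log2 fragment/vehicle ratios by unpaired t-test on global-median-normalised Spectronaut quantities of proteins with ≥2 unique peptides.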

[2] = molecular target: UniProt O00487
Chain of UniProt O00487 (O00487 whole entry): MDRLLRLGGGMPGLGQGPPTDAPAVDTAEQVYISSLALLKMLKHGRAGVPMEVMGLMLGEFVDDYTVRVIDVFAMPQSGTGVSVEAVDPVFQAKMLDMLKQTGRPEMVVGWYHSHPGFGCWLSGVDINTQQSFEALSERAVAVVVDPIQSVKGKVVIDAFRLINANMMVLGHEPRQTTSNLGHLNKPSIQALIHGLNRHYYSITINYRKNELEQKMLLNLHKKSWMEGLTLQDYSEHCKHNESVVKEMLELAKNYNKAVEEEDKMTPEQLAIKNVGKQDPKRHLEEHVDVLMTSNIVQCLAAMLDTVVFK
In short: as §1

[3] = molecular target: UniProt O00507
Chain of UniProt O00507 (O00507 whole entry): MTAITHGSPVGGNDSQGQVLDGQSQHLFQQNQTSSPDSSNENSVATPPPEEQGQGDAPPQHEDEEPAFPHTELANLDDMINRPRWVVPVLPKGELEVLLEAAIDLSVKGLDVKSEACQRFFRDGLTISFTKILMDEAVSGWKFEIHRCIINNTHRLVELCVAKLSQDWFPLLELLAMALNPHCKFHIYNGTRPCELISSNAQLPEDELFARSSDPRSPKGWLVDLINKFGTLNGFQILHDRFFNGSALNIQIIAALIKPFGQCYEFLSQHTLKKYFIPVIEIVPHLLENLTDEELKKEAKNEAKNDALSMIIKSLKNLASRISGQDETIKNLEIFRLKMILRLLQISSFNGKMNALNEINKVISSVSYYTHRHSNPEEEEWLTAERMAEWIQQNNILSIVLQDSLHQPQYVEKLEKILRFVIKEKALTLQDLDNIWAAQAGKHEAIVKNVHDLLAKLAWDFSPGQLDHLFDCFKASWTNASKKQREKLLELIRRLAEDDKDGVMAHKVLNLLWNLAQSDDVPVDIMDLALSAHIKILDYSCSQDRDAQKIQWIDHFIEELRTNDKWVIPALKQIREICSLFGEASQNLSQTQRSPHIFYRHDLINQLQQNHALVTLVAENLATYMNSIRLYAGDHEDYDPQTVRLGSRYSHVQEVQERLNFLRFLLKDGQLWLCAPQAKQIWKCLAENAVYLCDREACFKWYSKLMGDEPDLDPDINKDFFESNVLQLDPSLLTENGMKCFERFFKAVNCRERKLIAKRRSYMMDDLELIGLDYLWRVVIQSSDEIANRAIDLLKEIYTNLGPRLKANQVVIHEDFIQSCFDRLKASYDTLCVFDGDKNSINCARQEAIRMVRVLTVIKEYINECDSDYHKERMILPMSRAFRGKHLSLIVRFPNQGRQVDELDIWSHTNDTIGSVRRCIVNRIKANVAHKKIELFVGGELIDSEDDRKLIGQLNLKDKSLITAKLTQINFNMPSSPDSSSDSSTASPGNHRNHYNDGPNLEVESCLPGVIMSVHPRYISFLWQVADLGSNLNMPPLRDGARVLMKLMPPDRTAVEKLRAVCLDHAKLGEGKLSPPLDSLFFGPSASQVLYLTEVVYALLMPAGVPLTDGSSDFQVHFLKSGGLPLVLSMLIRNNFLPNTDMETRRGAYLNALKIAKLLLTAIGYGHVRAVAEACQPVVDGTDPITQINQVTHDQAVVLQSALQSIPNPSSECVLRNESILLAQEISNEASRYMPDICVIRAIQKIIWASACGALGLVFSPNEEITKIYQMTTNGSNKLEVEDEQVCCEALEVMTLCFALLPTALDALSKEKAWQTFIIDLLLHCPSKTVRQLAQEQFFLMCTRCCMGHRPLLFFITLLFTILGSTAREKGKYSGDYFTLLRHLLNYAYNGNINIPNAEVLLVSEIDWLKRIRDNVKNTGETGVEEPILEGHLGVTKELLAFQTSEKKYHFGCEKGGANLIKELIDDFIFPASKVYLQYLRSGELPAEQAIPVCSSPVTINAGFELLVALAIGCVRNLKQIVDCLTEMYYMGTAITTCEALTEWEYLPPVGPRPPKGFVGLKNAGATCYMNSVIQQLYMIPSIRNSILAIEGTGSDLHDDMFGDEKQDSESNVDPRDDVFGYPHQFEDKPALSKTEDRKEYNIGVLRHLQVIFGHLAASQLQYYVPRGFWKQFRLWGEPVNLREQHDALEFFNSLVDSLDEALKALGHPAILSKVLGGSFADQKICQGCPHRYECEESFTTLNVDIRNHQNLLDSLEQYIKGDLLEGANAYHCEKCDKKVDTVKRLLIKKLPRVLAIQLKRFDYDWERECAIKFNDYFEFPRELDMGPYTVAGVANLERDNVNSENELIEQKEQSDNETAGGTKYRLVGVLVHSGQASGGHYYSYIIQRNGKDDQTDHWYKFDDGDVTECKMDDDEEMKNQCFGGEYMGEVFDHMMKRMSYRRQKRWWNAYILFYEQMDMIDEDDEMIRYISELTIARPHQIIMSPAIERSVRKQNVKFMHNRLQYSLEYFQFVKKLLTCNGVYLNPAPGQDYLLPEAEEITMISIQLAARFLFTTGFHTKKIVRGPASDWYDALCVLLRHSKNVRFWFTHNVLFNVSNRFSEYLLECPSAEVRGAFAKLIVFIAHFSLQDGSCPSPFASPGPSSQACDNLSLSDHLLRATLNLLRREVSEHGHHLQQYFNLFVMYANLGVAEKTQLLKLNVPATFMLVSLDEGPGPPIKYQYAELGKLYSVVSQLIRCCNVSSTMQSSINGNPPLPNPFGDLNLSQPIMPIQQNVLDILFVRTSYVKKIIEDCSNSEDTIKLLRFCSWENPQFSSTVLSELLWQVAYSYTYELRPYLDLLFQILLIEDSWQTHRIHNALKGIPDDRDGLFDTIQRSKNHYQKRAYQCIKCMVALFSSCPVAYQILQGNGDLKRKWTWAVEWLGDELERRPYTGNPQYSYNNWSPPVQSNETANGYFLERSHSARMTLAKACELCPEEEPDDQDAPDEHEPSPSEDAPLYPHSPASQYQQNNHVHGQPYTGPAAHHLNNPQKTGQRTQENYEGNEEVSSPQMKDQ
In short: as §1

[4] = molecular target: UniProt P51784
Chain of UniProt P51784 (P51784 whole entry): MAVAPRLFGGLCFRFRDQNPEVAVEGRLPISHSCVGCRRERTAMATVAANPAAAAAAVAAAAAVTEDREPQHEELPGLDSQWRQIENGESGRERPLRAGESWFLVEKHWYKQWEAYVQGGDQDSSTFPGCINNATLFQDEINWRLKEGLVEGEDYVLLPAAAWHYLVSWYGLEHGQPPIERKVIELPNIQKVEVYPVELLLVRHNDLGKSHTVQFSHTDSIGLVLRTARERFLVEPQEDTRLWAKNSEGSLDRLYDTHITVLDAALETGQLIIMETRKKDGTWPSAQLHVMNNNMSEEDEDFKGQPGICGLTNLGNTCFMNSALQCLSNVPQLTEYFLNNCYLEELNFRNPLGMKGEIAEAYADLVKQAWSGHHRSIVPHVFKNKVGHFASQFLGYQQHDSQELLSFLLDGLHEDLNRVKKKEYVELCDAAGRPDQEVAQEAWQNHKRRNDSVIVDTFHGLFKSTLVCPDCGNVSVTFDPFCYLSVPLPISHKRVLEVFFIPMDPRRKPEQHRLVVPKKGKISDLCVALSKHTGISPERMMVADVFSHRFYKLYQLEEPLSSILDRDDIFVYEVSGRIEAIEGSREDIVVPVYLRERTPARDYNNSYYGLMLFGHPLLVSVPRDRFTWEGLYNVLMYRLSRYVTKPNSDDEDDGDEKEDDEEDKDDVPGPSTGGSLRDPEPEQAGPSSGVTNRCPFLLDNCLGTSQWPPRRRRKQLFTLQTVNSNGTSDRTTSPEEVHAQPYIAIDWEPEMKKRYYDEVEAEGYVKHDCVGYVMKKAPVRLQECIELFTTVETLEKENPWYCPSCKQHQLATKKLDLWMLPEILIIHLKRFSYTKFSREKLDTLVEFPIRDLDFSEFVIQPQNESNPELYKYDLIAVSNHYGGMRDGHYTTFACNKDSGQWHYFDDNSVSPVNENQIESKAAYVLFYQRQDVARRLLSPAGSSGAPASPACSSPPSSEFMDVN
In short: as §1

[5] = molecular target: T1, UniProt Q5T2D3
T1 sequence (whole entry): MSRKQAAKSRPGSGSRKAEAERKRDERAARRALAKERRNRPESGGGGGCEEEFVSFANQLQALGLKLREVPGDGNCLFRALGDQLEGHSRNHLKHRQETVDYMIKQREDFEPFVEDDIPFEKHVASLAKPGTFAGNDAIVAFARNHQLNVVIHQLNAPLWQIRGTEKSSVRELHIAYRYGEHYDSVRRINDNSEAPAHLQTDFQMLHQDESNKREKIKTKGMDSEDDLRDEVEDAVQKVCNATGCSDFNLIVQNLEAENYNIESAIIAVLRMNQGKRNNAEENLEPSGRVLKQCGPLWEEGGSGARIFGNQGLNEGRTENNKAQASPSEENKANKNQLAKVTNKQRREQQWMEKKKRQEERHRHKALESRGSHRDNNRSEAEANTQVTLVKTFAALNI
In short: as §1

[6] = molecular target: T2, UniProt Q8TE49
T2 sequence (whole entry): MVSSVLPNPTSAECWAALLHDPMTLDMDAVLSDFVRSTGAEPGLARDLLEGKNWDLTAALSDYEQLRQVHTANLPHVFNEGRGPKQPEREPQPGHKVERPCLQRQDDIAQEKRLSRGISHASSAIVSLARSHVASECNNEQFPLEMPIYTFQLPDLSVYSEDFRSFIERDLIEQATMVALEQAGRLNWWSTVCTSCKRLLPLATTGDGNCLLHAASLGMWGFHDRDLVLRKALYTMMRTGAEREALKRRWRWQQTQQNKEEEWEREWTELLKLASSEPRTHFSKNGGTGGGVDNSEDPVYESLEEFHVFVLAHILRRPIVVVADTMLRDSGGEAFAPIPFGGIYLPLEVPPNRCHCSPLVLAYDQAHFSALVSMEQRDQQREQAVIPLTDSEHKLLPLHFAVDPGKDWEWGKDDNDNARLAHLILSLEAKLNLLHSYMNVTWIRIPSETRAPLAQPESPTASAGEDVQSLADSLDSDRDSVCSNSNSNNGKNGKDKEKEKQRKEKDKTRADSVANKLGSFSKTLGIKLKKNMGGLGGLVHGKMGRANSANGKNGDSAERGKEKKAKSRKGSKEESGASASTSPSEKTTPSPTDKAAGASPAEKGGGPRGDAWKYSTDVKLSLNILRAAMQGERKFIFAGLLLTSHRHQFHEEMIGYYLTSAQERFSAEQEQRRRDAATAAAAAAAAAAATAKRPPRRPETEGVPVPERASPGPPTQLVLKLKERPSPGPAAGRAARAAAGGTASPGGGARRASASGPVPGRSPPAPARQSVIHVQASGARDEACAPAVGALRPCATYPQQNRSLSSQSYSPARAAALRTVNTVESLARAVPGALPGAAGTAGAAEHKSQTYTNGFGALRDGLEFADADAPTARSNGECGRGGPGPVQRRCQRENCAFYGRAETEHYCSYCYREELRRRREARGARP
In short: as §1

[7] = molecular target: T3, UniProt Q9P2H5
T3 sequence (whole entry): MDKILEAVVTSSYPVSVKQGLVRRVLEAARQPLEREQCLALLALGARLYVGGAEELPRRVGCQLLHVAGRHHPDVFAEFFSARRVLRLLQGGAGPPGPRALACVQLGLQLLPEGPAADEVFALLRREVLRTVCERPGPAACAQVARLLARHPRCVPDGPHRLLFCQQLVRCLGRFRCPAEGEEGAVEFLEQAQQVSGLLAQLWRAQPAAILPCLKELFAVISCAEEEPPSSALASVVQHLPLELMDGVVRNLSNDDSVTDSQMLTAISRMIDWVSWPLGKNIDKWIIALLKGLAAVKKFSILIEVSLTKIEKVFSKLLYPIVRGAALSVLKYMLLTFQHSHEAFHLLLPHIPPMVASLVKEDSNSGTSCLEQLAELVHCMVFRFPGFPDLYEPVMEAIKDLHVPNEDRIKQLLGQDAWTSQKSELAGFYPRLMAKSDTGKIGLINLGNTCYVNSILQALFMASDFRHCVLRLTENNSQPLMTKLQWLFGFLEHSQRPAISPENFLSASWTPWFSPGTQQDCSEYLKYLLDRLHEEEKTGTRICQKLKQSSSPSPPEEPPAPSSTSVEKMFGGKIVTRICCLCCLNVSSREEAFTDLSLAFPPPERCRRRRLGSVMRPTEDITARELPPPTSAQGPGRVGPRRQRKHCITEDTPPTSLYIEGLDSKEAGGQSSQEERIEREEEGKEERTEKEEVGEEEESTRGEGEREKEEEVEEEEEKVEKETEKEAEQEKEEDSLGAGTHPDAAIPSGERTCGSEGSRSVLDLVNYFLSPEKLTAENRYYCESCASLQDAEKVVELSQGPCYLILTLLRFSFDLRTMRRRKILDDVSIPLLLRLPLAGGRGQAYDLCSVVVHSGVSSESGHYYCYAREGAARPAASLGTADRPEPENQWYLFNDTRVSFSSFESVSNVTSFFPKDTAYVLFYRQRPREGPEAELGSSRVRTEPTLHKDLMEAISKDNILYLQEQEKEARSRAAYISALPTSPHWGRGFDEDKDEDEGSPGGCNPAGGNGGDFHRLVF
In short: as §1

[8] = molecular target: T4, UniProt Q9UGI0
T4 sequence (whole entry): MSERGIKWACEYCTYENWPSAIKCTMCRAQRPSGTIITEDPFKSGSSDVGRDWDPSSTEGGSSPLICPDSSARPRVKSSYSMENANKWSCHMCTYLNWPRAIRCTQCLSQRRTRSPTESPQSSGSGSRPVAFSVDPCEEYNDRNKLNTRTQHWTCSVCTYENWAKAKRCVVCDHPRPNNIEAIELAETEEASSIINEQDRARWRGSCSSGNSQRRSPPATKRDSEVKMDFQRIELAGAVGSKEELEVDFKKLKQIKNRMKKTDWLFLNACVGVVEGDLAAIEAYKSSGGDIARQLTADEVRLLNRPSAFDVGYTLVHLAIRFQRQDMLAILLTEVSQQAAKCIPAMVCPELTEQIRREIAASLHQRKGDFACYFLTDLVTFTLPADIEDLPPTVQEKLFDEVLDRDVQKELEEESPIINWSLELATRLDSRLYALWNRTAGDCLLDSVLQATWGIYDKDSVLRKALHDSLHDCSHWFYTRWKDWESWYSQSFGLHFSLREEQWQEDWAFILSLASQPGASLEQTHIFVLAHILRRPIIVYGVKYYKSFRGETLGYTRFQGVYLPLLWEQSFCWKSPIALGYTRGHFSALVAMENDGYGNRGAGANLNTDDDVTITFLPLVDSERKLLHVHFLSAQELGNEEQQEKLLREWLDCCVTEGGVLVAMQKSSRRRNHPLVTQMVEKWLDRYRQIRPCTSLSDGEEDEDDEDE
In short: as §1

[9] = molecular target: T5, YOD1 (UniProt Q5VVQ6)
T5 sequence (whole entry): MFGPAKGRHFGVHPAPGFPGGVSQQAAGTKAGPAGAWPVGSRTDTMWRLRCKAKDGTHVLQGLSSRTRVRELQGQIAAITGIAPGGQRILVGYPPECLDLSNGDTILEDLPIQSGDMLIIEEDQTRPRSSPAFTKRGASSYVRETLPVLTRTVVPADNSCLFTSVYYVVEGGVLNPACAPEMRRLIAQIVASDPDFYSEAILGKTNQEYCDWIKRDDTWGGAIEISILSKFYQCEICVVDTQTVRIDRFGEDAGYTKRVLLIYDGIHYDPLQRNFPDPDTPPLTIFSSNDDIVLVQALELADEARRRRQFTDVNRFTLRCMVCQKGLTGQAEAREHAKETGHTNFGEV
In short: as §1

Measured: log2 ratio of Biotin-Ahx-Ub-VS probe labelling

Cc1cccnc1NC(=O)C1CCN(C(=O)CCl)CC1.Cl
inactive: [1] -0.327 | [2] 0.014 | [3] -0.282 | [4] -0.0141 | [5] -0.408 | [6] -0.254 | [7] -0.348 | [8] -0.465 | [9] -0.214
